Experimental data: PubChem BioAssay AID1159580 (chemical genetic matrix, 2015)
Hit rate of the full screen: of about 5,500 compounds, about 2,000 (36%) were called active. Not shown: some 18% with an inconclusive outcome. Rule as the data show it: active = normalized growth mostly below about 0.91 (no sharp cut-off); inconclusive = no clear call, values can overlap the other calls; inactive = mostly above about 0.92. The list shows a part of the results.

Assay: chemical genetic growth profiling, strain panel (AID 1159580);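 also: tested at 20 µM; growth read once vehicle control cultures reached saturation at 30 °C; 1 = growth at the plate median or of vehicle wells; lower values mean less growth of the strain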
Details: S. cerevisiae deletion strains, growth OD
[1] = locus YAL013W, strain DEP1, hits give low values
[2] = locus YAL040C, strain CLN3, hits give low values
[3] = locus YCL061C, strain MRC1 (second series), hits give low values
[4] = locus YDR363W, strain ESC2, hits give low values
[5] = locus YER002W, strain NOP16, hits give low values
[6] = locus YMR263W, strain SAP30, hits give low values
[7] = locus YMR307W, strain GAS1, hits give low values
[8] = locus YNL153C, strain GIM3, hits give low values
[9] = locus YNL175C, strain NOP13, hits give low values
[10] = locus YNL197C, strain WHI3, hits give low values
[11] = locus YNL224C, strain SQS1, hits give low values
[12] = locus YNL322C, strain KRE1, hits give low values
[13] = locus YOR083W, strain WHI5 (second series), hits give low values
[14] = locus YPL055C, strain LGE1, hits give low values
[15] = locus YPL241C, strain CIN2, hits give low values
[16] = locus YDR150W, strain NUM1, hits give low values
[17] = locus YGR078C, strain PAC10, hits give low values

Measured: normalized growth

NCC1(CC(=O)O)CCCCC1
inactive: [1] 1 | [2] 0.991 | [3] 1.01 | [4] 0.995 | [5] 1.01 | [6] 0.999 | [7] 0.99 | [8] 1.02 | [9] 1.01 | [10] 1.01 | [11] 1.02 | [12] 0.998 | [13] 0.977 | [14] 0.999

C[N+]1(C)C2CCC1CC(OC(=O)c1c[nH]c3ccccc13)C2 (stereo not drawn)
inactive: [1] 1.02 | [2] 1.06 | [3] 0.996 | [4] 1 | [5] 0.974 | [6] 0.997 | [7] 1.01 | [9] 0.973 | [10] 1.01 | [11] 1.02 | [12] 1 | [13] 0.978 | [14] 1 | [15] 1

CCSC(=N)N
active: [2] 1.12 [resistant] | [14] 1.17 [resistant]
inactive: locus YAL021C, strain ccr4, hits give low values 1.03 | locus YAL026C, strain drs2, hits give low values 1.01 | locus YAL030W, strain snc1, hits give low values 1.01 | locus YBL061C, strain skt5, hits give low values 1.02 | locus YBR009C, strain hhf1, hits give low values 1.01 | locus YBR023C, strain chs3, hits give low values 1.02 | locus YBR171W, strain sec66, hits give low values 1.02 | locus YBR231C, strain swc5, hits give low values 1.01 | locus YBR279W, strain paf1, hits give low values 1.01 | locus YCL011C, strain gbp2, hits give low values 1.02 | locus YCL016C, strain dcc1, hits give low values 1.01 | [3] 1 | locus YCL061C, strain MRC1, hits give low values 1.01 | locus YCL069W, strain vba3, hits give low values 1.01 | locus YCR088W, strain abp1, hits give low values 1.02 | locus YDL005C, strain med2, hits give low values 1.03 | locus YDL040C, strain nat1, hits give low values 1.02 | locus YDR001C, strain nth1, hits give low values 1.01 | locus YDR069C, strain doa4, hits give low values 1.01 | locus YDR137W, strain rgp1, hits give low values 1.01 | [16] 1.01 | locus YDR159W, strain sac3, hits give low values 1.05 | locus YDR195W, strain ref2 1.01 | locus YDR297W, strain sur2, hits give low values 1.02 | locus YDR334W, strain swr1, hits give low values 1.01 | locus YDR335W, strain msn5, hits give low values 1.02 | [4] 1.01 | locus YDR392W, strain spt3, hits give low values 0.975 | locus YEL003W, strain gim4, hits give low values 1.01 | locus YEL037C, strain rad23, hits give low values 1.01 | locus YEL061C, strain CIN8 (second series), hits give low values 1.01 | [5] 0.999 | locus YER015W, strain faa2, hits give low values 1.01 | locus YER016W, strain bim1, hits give low values 1.02 | locus YER111C, strain swi4, hits give low values 1.02 | locus YER155C, strain BEM2 (second series), hits give low values 1.05 | locus YFR010W, strain ubp6, hits give low values 1.01 | locus YGL167C, strain pmr1, hits give low values 1.03 | locus YGL173C, strain kem1, hits give low values 1.01 | locus YGL227W, strain vid30, hits give low values 1.02 | locus YGL240W, strain doc1, hits give low values 1.02 | locus YGL253W, strain hxk2, hits give low values 1.02 | [17] 1.02 | locus YGR229C, strain SMI1, hits give low values 1.04 | locus YHR013C, strain ard1, hits give low values 1 | locus YHR027C, strain rpn1, hits give low values 1.02 | locus YHR142W, strain chs7, hits give low values 1.03 | locus YJL092W, strain hpr5, hits give low values 1.01 | locus YJL095W, strain BCK1 (second series), hits give low values 1.01 | locus YJL115W, strain asf1, hits give low values 1.02 | locus YJL129C, strain trk1, hits give low values 1.04 | locus YJL154C, strain vps35, hits give low values 1.01 | locus YJL164C, strain tpk1, hits give low values 1.01 | locus YJL166W, strain qcr8, hits give low values 1.02 | locus YJL187C, strain SWE1, hits give low values 1.01 | locus YKL160W, strain elf1, hits give low values 1.02 | locus YKR026C, strain gcn3, hits give low values 1.01 | locus YKR091W, strain srl3, hits give low values 1.01 | locus YLL001W, strain dnm1, hits give low values 1.02 | locus YLL026W, hits give low values 1.01 | locus YLL041C, strain sdh2, hits give low values 1.02 | locus YLR027C, strain aat2, hits give low values 1.01 | locus YLR221C, strain rsa3, hits give low values 1.01 | locus YLR258W, strain gsy2, hits give low values 1.01 | locus YLR262C, strain YPT6 (second series), hits give low values 1.02 | locus YLR320W, strain mms22, hits give low values 1.03 | locus YLR342W, strain FKS1, hits give low values 1.02 | locus YLR357W, strain rsc2, hits give low values 1.01 | locus YLR370C, strain arc18, hits give low values 1.02 | locus YLR384C, strain iki3, hits give low values 1.02 | locus YML120C, strain ndi1, hits give low values 1.01 | locus YMR058W, strain fet3, hits give low values 1.02 | locus YMR125W, strain sto1, hits give low values 1.01 | locus YMR129W, hits give low values 1.02 | locus YMR205C, strain PFK2, hits give low values 0.998 | locus YMR231W, strain pep5, hits give low values 1.01 | [6] 1.01 | [7] 1.03 | locus YNL071W, strain lat1, hits give low values 1.02 | [8] 1.03 | [9] 0.988 | [10] 0.992 | locus YNL209W, strain ssb2, hits give low values 1.01 | [11] 1.01 | locus YNL248C, strain rpa49, hits give low values 1.02 | locus YNL322C, strain KRE1 (second series), hits give low values 1.02 | [12] 1.01 | locus YNR049C, strain mso1, hits give low values 1.01 | locus YOR001W, strain rrp6, hits give low values 1.02 | locus YOR070C, strain gyp1, hits give low values 1.01 | locus YOR080W, strain dia2, hits give low values 1.03 | [13] 0.995 | locus YOR083W, strain WHI5, hits give low values 1.03 | locus YOR106W, strain vam3, hits give low values 1.04 | locus YOR265W, strain rbl2, hits give low values 1.01 | locus YOR270C, strain vph1, hits give low values 1.07 | locus YOR290C, strain snf2, hits give low values 0.96 | locus YPL051W, strain arl3, hits give low values 1.02 | locus YPL078C, strain atp4, hits give low values 1.02 | locus YPL106C, strain sse1, hits give low values 1.04 | locus YPL240C, strain hsp82, hits give low values 1.02

CSC(=N)N
inactive: [2] 0.992 | [3] 1.01 | [16] 1.01 | [4] 1.02 | [5] 0.984 | [17] 1.01 | [7] 1.01 | [8] 1.01 | [9] 1.01 | [10] 1 | [11] 1 | [13] 1.01 | [15] 1.01

CN(C)CCCCSC(=N)N
inactive: [1] 1.04 | [2] 0.998 | [3] 1.02 | [16] 1.01 | [4] 1.02 | [5] 0.985 | locus YJR075W, strain HOC1, hits give low values 1.04 | [7] 1.01 | locus YNL128W, strain TEP1, hits give low values 0.999 | [9] 0.995 | [10] 0.992 | [11] 1 | [13] 1.01

COc1ccc(NC(=O)O/N=C(/N)c2ccc(Oc3c(Cl)cncc3Cl)cc2)cc1
active: locus YER123W, strain YCK3, hits give low values 0.575 | locus YFR019W, strain FAB1, hits give low values 0.527 | locus YHR030C, strain SLT2, hits give low values 0.71 | locus YJR066W, strain TOR1 (second series), hits give low values 0.572 | locus YLR113W, strain HOG1, hits give low values 0.604 | locus YPL256C, strain CLN2, hits give low values 0.676
inactive: locus YAR019C, strain CDC15, hits give low values 0.966 | locus YBL105C, strain PKC1, hits give low values 0.974 | locus YBR135W, strain CKS1, hits give low values 0.975 | locus YBR136W, strain MEC1, hits give low values 0.982 | locus YBR160W, strain CDC28, hits give low values 0.976 | locus YDL017W, strain CDC7, hits give low values 0.98 | locus YDL028C, strain MPS1, hits give low values 0.987 | locus YDL101C, strain DUN1, hits give low values 0.969 | locus YDL108W, strain KIN28, hits give low values 0.99 | locus YDL132W, strain cdc53, hits give low values 0.966 | locus YDL214C, strain PRR2, hits give low values 0.825 | locus YDR052C, strain DBF4, hits give low values 0.986 | locus YDR054C, strain cdc34, hits give low values 0.959 | locus YDR226W, strain ADK1, hits give low values 0.965 | locus YDR477W, strain SNF1, hits give low values 0.758 | locus YER133W, strain GLC7, hits give low values 0.751 | locus YFL009W, strain cdc4, hits give low values 0.963 | locus YFL029C, strain CAK1, hits give low values 0.971 | locus YFR003C, strain YPI1, hits give low values 0.972 | locus YFR028C, strain CDC14, hits give low values 0.963 | locus YGR040W, strain KSS1, hits give low values 0.751 | locus YGR052W, strain FMP48, hits give low values 0.694 | locus YGR092W, strain DBF2, hits give low values 0.706 | locus YHR079C, strain IRE1, hits give low values 0.618 | locus YHR082C, strain KSP1, hits give low values 0.805 | locus YHR205W, strain SCH9, hits give low values 0.743 | locus YIL147C, strain SLN1, hits give low values 0.963 | locus YJL095W, strain BCK1, hits give low values 0.578 | locus YJL128C, strain PBS2, hits give low values 0.971 | locus YJL157C, strain FAR1, hits give low values 0.805 | locus YJR016C, strain ILV3, hits give low values 0.975 | locus YJR066W, strain TOR1, hits give low values 0.69 | locus YKL048C, strain ELM1, hits give low values 0.95 | locus YKL067W, strain YNK1, hits give low values 0.866 | locus YKL101W, strain HSL1, hits give low values 0.881 | locus YKL193C, strain SDS22, hits give low values 0.97 | locus YKL203C, strain TOR2, hits give low values 0.806 | locus YLR133W, strain CKI1, hits give low values 0.825 | locus YLR403W, strain SFP1, hits give low values 0.756 | locus YML070W, strain DAK1, hits give low values 0.804 | locus YMR001C, strain CDC5, hits give low values 0.958 | locus YMR205C, strain PFK2 (second series), hits give low values 0.898 | locus YMR277W, strain FCP1, hits give low values 0.977 | locus YNL006W, strain LST8, hits give low values 0.981 | locus YNL020C, strain ARK1, hits give low values 0.856 | locus YNL161W, strain CBK1, hits give low values 0.962 | locus YNL183C, strain NPR1, hits give low values 0.593 | locus YNL207W, strain RIO2, hits give low values 0.957 | locus YNL222W, strain SSU72, hits give low values 0.965 | locus YNL307C, strain MCK1 (second series), hits give low values 0.745 | locus YOL078W, strain AVO1, hits give low values 0.973 | locus YOL136C, strain PFK27, hits give low values 0.793 | locus YOR061W, strain CKA2, hits give low values 0.87 | locus YOR119C, strain RIO1, hits give low values 0.781 | locus YOR231W, strain MKK1, hits give low values 0.661 | locus YOR329C, strain SCD5, hits give low values 0.971 | locus YPL031C, strain PHO85, hits give low values 0.726 | locus YPL153C, strain RAD53, hits give low values 0.728 | locus YPL204W, strain HRR25, hits give low values 0.676 | locus YPL209C, strain IPL1, hits give low values 0.963 | locus YPR025C, strain CCL1, hits give low values 0.965 | locus YPR106W, strain ISR1, hits give low values 0.98 | locus YPR111W, strain DBF20, hits give low values 1 | strain NNK1, hits give low values 1 | strain TSCII, hits give low values 0.975
